# Data published in PubChem BioAssay.
# Where “and” joins values, the source holds several entries; their conditions need not be identical. Equal entries are not always repeated. Some compounds were tested as several samples or in several runs, with calls that do not always agree. Calls of active or inactive are those of the source. Unless noted, how the calls were made is not given here.
# Assays:
# [1] = polyglutamine-triggered caspase-3 activation inhibitors, cell-based (AID 1583); conditions: polyglutamine-induced caspase-3 activation, cell assay; stronger effect = higher value;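 tested at 10 µM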
# [2] = suppressors of polyQ aggregation in yeast, 75Q-TubU reporter (AID 1593); conditions: Yeast 75Q polyglutamine aggregation reporter
# [3] = circadian clock period modulators, cell-based, LOPAC library, luminescence reporter (AID 2774); conditions: circadian reporter cells, at 7 µM, actives lie on both sides;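 further: values are relative to mean of DMSO wells on each plate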
# [4] = Cy5 fluorescence quenching or enhancement artefacts, artefact control for HCV NS3 helicase inhibitor project, biochemical, LOPAC1280 (AID 687037); conditions: Cy5-DNA-NS3h complex fluorescence interference counterscreen
# [5] = stimulators of nuclear beta-catenin in C2C12, primary screen, imaging, WNT3A-conditioned medium, mouse C2C12, NPC library (AID 1117326; in the data active means nuclear beta-catenin stimulation mostly above about 4.2%, no sharp cut-off; inactive means mostly below about 10%); conditions: stronger effect = higher value
# [6] = stimulators of insulin release from INS-1E, primary screen, cell-based, 5 mM glucose, NPC library (AID 1117329;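 active means compound raises insulin release from rat beta cells at 5 mM glucose, no numeric limit stated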); conditions: rat INS-1E insulin secretion, at 10 µM, stronger effect = higher value
# [7] = growth inhibition of GSK3B-pretreated HCT116 cells – cell-based, CellTiter-Glo, 0.2 to 20 µM (AID 1117336;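 active means compounds lowering colon cancer cell viability after pretreatment blocking the GSK3B kinase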); conditions: HCT116 viability after GSK3B inhibitor, at 20 µM, stronger effect = higher value
# [8] = inhibition of endothelial tube formation, primary screen, imaging, VEGF stimulated, CD31 staining, tube area, NPC library (AID 1117340;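 active means compound that reduces growth-factor-driven endothelial tube area in a mixed cell culture, no cutoff stated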); conditions: VEGF-stimulated ADSC/ECFC co-culture, at 10 µM, stronger effect = higher value
# [9] = glucagon-like peptide 1 release enhancers, primary assay, NCI-H716 cell line, NPC library (AID 1117341;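 active means compound raises GLP1 secretion from the human gut endocrine cells, with no numeric limit stated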); conditions: NCI-H716 cells, at 10 µM, stronger effect = higher value
# [10] = HCT116 colon cancer cell growth inhibition, primary screen, CellTiter-Glo luminescence, NPC library (AID 1117342;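 active means compounds that lower survival of HCT116 colon cancer cells in the luminescence readout, no numeric limit stated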); conditions: at 20 µM (top of the series)
# [11] = CellTiter-Glo luminescent readout of SW480 viability loss, NPC library primary (AID 1117343;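 active means compounds that lower viability of the colon cancer cells in the luminescence readout, with no numeric limit stated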); conditions: CellTiter-Glo luminescence; at 20 µM (top of the series)
# [12] = decreased DLD-1 cellular survival, CellTiter-Glo luminescent readout, NPC compound collection, primary HTS (AID 1117346;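 active means compounds that lower survival of DLD-1 colon cancer cells in the luminescence readout, no cutoff given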); conditions: DLD-1 viability, CellTiter-Glo luminescence; at 20 µM (top of the series)
# [13] = target: 6-phosphogluconate dehydrogenase, decarboxylating (Homo sapiens) (UniProt P52209); assay: 6PGD enzyme inhibitors, primary screen, biochemical, human, recombinant enzyme, NADPH absorbance (AID 1159550;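 active means at least 20% inhibition of 6-phosphogluconate dehydrogenase activity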); conditions: recombinant 6PGD, NADPH absorbance 341 nm; at 10 µM; stronger effect = higher value
# Chain of 6-phosphogluconate dehydrogenase, decarboxylating (Homo sapiens) (P52209 whole entry, looked up): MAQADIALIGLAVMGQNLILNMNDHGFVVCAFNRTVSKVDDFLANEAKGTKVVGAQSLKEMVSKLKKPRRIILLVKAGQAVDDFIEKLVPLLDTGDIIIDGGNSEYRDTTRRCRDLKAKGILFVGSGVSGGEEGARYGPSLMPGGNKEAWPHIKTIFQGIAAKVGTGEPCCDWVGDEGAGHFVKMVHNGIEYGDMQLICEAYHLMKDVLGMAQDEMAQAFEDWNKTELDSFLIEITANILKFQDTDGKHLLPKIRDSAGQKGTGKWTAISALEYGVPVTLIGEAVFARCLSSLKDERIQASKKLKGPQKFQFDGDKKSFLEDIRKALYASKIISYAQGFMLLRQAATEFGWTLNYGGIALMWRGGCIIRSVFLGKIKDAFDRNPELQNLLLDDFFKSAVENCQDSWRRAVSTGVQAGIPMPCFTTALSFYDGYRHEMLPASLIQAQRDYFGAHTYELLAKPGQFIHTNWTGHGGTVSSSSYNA
# [14] = differential killing of epithelial or mesenchymal cells, primary screen, imaging, PC-3E GFP, TEM4-18 mCherry, co-culture (AID 1345086;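 active means compounds killing one labelled cell type while sparing the other, by normalised counts and ratio limits, not self-fluorescent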;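 on all read-outs here: cells exposed to compound for 72 h before imaging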;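 on red/green cell ratio (normalised): normalised mesenchymal count divided by normalised epithelial count so high means epithelial killing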); conditions: imaging cell counts, at 1 µM; for red/green cell ratio (normalised): actives lie on both sides
# [15] = system: Aerobactin synthetase IucA (Klebsiella pneumoniae hvKP1); assay: Biochemical IucA enzyme inhibition primary screen of the Spectrum library (AID 1346200); conditions: malachite green pyrophosphate, A620, at 8 µM, stronger effect = lower value;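 further: 100% = wells without compound and 0% = wells lacking enzyme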
# [16] = survival rescue of mitochondrial mutant cells in low glucose, primary screen, MELAS cybrids, Rieske KO mouse fibroblasts, CellTiter-Glo (AID 1508586;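 active means mean z-score across replicates of 1.96 or higher in either the MELAS or the Rieske mutant cell line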;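 further: z relative to plate mean and SD of compound and empty wells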)
# [17] = target: NAD(+) hydrolase SARM1 (Homo sapiens) (UniProt Q6SZW1); assay: SARM1 TIR NADase inhibitors, cell lysate, NAD-Glo luminescence (AID 1508614;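 active means compound whose remaining NAD level is above about 45 nM, limit read from the data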); conditions: SAM-TIR HEK293T lysate NADase, at 1 µM, stronger effect = higher value
# Chain of NAD(+) hydrolase SARM1 (Homo sapiens) (Q6SZW1 whole entry, looked up, the tested form may be a part): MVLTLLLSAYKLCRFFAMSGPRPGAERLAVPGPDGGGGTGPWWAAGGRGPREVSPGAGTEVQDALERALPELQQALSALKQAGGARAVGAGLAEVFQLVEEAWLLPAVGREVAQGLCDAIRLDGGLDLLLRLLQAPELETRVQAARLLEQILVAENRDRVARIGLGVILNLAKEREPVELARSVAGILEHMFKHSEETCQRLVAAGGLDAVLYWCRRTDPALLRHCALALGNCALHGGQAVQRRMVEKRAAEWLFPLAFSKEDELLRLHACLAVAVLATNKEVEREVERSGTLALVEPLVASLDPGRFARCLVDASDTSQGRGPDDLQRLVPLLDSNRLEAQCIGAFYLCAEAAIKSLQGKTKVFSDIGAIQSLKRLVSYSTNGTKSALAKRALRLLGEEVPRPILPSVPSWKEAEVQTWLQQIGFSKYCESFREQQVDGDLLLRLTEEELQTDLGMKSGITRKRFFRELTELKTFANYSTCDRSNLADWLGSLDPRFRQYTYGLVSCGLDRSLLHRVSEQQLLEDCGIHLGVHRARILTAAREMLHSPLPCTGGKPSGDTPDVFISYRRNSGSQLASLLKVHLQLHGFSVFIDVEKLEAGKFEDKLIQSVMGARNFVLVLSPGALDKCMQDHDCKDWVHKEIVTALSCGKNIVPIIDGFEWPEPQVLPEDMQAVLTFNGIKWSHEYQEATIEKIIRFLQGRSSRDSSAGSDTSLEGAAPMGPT
# [18] = target: Mitogen-activated protein kinase 7 (Homo sapiens) (UniProt Q13164); assay: ERK5 transactivation activators in reporter cells, primary screen, cell-based, HTS (AID 1508626;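 active means luciferase signal above three times the same-plate solvent-only control wells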;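 further: luciferase driven by Gal4-ERK5 fusion binding five Gal4 sites before minimal TATA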); conditions: HeLa Gal4-ERK5 transactivation, 18 h, at 5 µM, stronger effect = higher value
# Chain of Mitogen-activated protein kinase 7 (Homo sapiens) (Q13164 whole entry, looked up, the tested form may be a part): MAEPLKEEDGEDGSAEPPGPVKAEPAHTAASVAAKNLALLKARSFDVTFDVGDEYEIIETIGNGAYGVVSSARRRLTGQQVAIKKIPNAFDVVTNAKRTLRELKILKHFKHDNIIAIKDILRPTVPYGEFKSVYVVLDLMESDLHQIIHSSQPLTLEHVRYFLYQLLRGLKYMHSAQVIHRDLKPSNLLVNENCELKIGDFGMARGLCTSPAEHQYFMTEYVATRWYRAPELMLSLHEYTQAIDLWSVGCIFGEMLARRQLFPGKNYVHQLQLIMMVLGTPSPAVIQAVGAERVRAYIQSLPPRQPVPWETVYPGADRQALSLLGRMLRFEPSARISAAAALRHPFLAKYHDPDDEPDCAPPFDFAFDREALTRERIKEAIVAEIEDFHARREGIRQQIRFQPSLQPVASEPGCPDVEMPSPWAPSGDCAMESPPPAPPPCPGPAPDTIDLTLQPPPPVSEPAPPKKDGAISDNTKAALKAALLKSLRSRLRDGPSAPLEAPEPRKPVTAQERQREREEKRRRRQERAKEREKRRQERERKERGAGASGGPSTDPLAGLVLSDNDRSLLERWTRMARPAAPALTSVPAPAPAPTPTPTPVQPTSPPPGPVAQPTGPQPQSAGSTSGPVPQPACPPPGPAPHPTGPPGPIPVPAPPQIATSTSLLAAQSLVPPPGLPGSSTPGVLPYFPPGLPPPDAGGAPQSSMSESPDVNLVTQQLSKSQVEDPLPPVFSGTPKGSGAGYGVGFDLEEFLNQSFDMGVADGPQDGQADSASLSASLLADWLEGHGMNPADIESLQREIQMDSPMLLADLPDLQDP
# [19] = viability rescue of complex I mutant cybrids, primary screen, cell-based, galactose medium, ATP luminescence (AID 1645843;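 active means z-score of at least 1.8 in each of two replicates, scored against plate mean and spread of sample wells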;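 further: positive z means more ATP and so rescue of galactose-driven cybrid death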); conditions: complex I mutant cybrid cells, 72 h, stronger effect = higher value
# [20] = sensitizers of A549 cells to miR-34 induction, primary screen, imaging, A549 dox-inducible miR-34, nuclei and caspase counts (AID 1347080;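 active means compounds whose cell count with miR-34 switched on is under 0.7 times the count with it off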); conditions: A549 miR-34 inducible, Hoechst nuclei count, 48 h
# [21] = measured here: epithelial PC-3E GFP cell survival
# [22] = measured here: mesenchymal TEM4-18 mCherry cell survival
# [23] = MELAS cybrid survival, CellTiter-Glo 48 h, stronger effect = higher value
# [24] = Rieske KO mouse fibroblast survival, CellTiter-Glo 72 h
# [25] = measured here: relative caspase fold change +Dox/-Dox
# [26] = measured here: total cells with miR-34 induction, stronger effect = lower value
# [27] = measured here: total cells without miR-34 induction
compound,measurement,setting,value
CCC1(c2ccc(N)cc2)CCC(=O)NC1=O (configuration not stated),inhibition,[1],22.4%
same,score,[2],1.07
same,period change,[3],0.015 h (inactive)
same,fluorescence ratio (interference),[4],1 (inactive)
same,nuclear beta-catenin stimulation,[5]; at 10 µM,-0.3% (inactive)
same,nuclear beta-catenin stimulation,"[5]; stimulation, at 2 µM",-0.3%
same,insulin secretion stimulation,[6],-2.7% (inactive)
same,viability decrease,[7],-4.4% (inactive)
same,tube area decrease,[8],14.2% (inactive)
same,GLP1 secretion stimulation,[9],4.2% (inactive)
same,inhibition of viability,[10],-0.6% (inactive)
same,viability decrease (inhibition),[11],45.3% (inactive)
same,viability decrease (inhibition),[12],10% (inactive)
same,inhibition,[13],13.3% (inactive)
same,red/green cell ratio (normalised),[14],0.89 (inactive)
same,normalised cell number,[14]; [21],1.36
same,normalised cell number,[14]; [22],1.2
same,activity remaining,[15],112% (inactive)
same,z-score,[16]; [23],-0.397 (inactive) and 0.19 (inactive) and 0.162 (inactive)
same,z-score,[16]; [24],-0.0248 and -0.0255 and -0.773
same,remaining NAD,[17],10 nM (inactive)
same,luciferase signal,[18],56 AU (inactive)
same,z-score,[19],0.24 (inactive) and 0.82 (inactive) and 0.775 (inactive)
N[C@@H](Cc1ccc(N(CCCl)CCCl)cc1)C(=O)O,inhibition,[1],9.42%
same,score,[2],1.14
same,nuclear beta-catenin stimulation,[5]; at 10 µM,5.3% (inactive)
same,nuclear beta-catenin stimulation,"[5]; stimulation, at 2 µM",-1.1%
same,insulin secretion stimulation,[6],-2.1% (inactive)
same,viability decrease,[7],57.9% (active)
same,tube area decrease,[8],89.6% (active)
same,GLP1 secretion stimulation,[9],0.9% (inactive)
same,inhibition of viability,[10],11.2% (inactive)
same,viability decrease (inhibition),[11],8.5% (inactive)
same,viability decrease (inhibition),[12],8.7% (inactive)
same,inhibition,[13],-5.9% (inactive)
same,red/green cell ratio (normalised),[14],0.83 (inactive)
same,normalised cell number,[14]; [21],0.94
same,normalised cell number,[14]; [22],0.77
same,activity remaining,[15],104% (inactive)
same,fold change,[20]; stronger effect = lower value,0.909 (inactive) and 0.963 (inactive)
same,fold change,[20]; [25],1.01 and 1.57
same,cell count,[20]; [26],3400 and 2500
same,cell count,[20]; [27],3740 and 2600
same,z-score,[16]; [23],0.0989 (inactive)
same,z-score,[16]; [24],-1.05
same,remaining NAD,[17],10 nM (inactive)
same,luciferase signal,[18],40 AU (inactive)
same,z-score,[19],-1.76 (inactive)
O=c1[nH]c2ccccc2n1CCCN1CCC(n2c(=O)[nH]c3cc(Cl)ccc32)CC1,period change,[3],-0.195 h (inactive)
same,fluorescence ratio (interference),[4],1 (inactive)
same,nuclear beta-catenin stimulation,[5]; at 10 µM,3.1% (inactive)
same,nuclear beta-catenin stimulation,"[5]; stimulation, at 2 µM",0.9%
same,insulin secretion stimulation,[6],41.9% (active)
same,viability decrease,[7],-17.1% (inactive)
same,tube area decrease,[8],12.9% (inactive)
same,GLP1 secretion stimulation,[9],6.8% (inactive)
same,inhibition of viability,[10],13.1% (inactive)
same,viability decrease (inhibition),[11],13.8% (inactive)
same,viability decrease (inhibition),[12],15.8% (inactive)
same,inhibition,[13],2.55% (inactive)
same,red/green cell ratio (normalised),[14],1.2 (inactive)
same,normalised cell number,[14]; [21],0.91
same,normalised cell number,[14]; [22],1.1
same,activity remaining,[15],117% (inactive)
same,z-score,[16]; [23],-0.488 (inactive) and -0.032 (inactive) and 1.25 (inactive)
same,z-score,[16]; [24],0.597 and -0.334 and 1.01
same,remaining NAD,[17],10 nM (inactive)
same,luciferase signal,[18],44 AU (inactive)
same,z-score,[19],-0.92 (inactive) and -0.455 (inactive) and -0.075 (inactive)
O=c1oc2ccccc2c(O)c1C(CC(O)c1ccc(-c2ccc(Br)cc2)cc1)c1ccccc1 (configuration not stated),nuclear beta-catenin stimulation,[5]; at 10 µM,8.3% (inactive)
same,nuclear beta-catenin stimulation,"[5]; stimulation, at 2 µM",2.6%
same,insulin secretion stimulation,[6],3.6% (inactive)
same,viability decrease,[7],100% (active)
same,tube area decrease,[8],2.4% (inactive)
same,GLP1 secretion stimulation,[9],23.9% (active)
same,inhibition of viability,[10],101% (active)
same,viability decrease (inhibition),[11],122% (active)
same,viability decrease (inhibition),[12],103% (active)
CN1C(=O)NC(=O)C(C)(C2=CCCCC2)C1=O (configuration not stated),nuclear beta-catenin stimulation,[5]; at 10 µM,1.5% (inactive)
same,nuclear beta-catenin stimulation,"[5]; stimulation, at 2 µM",0.7%
same,insulin secretion stimulation,[6],-0.5% (inactive)
same,viability decrease,[7],-11.4% (inactive)
same,tube area decrease,[8],0.1% (inactive)
same,GLP1 secretion stimulation,[9],0.1% (inactive)
same,inhibition of viability,[10],-2.4% (inactive)
same,viability decrease (inhibition),[11],18.4% (inactive)
same,viability decrease (inhibition),[12],-1.75% (inactive)
CC(CCc1ccccc1)NC(C)C(O)c1ccc(O)cc1 (configuration not stated),inhibition,[1],5.61%
same,score,[2],1.53
same,period change,[3],0.06 h (inactive)
same,fluorescence ratio (interference),[4],0.9 (inactive)
same,nuclear beta-catenin stimulation,[5]; at 10 µM,-0.2% (inactive)
same,nuclear beta-catenin stimulation,"[5]; stimulation, at 2 µM",-0.9%
same,insulin secretion stimulation,[6],43.4% (active)
same,viability decrease,[7],-3.7% (inactive)
same,tube area decrease,[8],16.8% (inactive)
same,GLP1 secretion stimulation,[9],-0.5% (inactive)
same,inhibition of viability,[10],16.9% (inactive)
same,viability decrease (inhibition),[11],24.3% (inactive)
same,viability decrease (inhibition),[12],-7.8% (inactive)
same,inhibition,[13],14.2% (inactive)
same,red/green cell ratio (normalised),[14],1.03 (inactive)
same,normalised cell number,[14]; [21],1.2
same,normalised cell number,[14]; [22],1.24
same,activity remaining,[15],82.9% (inactive)
same,fold change,[20]; stronger effect = lower value,1.06 (inactive) and 0.798 (inactive)
same,fold change,[20]; [25],0.901 and 0.92
same,cell count,[20]; [26],10600 and 10000
same,cell count,[20]; [27],10000 and 12600
same,z-score,[16]; [23],0.615 (inactive)
same,z-score,[16]; [24],-0.62
same,remaining NAD,[17],10 nM (inactive)
same,luciferase signal,[18],40 AU (inactive)
same,z-score,[19],-0.555 (inactive)
COc1ccc(C(CN(C)C)C2(O)CCCCC2)cc1 (configuration not stated),fluorescence ratio (interference),[4],1.1 (inactive)
same,nuclear beta-catenin stimulation,[5]; at 10 µM,3.1% (inactive)
same,nuclear beta-catenin stimulation,"[5]; stimulation, at 2 µM",1.4%
same,insulin secretion stimulation,[6],2.1% (inactive)
same,viability decrease,[7],-40% (inactive)
same,tube area decrease,[8],1.5% (inactive)
same,GLP1 secretion stimulation,[9],4.1% (inactive)
same,inhibition of viability,[10],-3.77% (inactive)
same,viability decrease (inhibition),[11],-4% (inactive)
same,viability decrease (inhibition),[12],-3.8% (inactive)
same,inhibition,[13],-0.228% (inactive)
same,red/green cell ratio (normalised),"[14]; counts scaled to control wells, 1 = unselective",1.25 (inactive)
same,normalised cell number,[14]; [21],1.01
same,normalised cell number,[14]; [22],1.26
same,activity remaining,[15],123% (inactive)
same,z-score,[16]; [23],2.81 (active) and 0.624 (inactive) and -0.216 (inactive)
same,z-score,[16]; [24],-2.19 and 0.0731 and -0.394
same,remaining NAD,[17],10 nM (inactive)
same,luciferase signal,[18],48 AU (inactive)
same,z-score,[19],-0.07 (inactive) and 0.705 (inactive) and 0.625 (inactive)
Cc1ncc(CNC(=O)N(CCCl)N=O)c(N)n1,period change,[3],-0.065 h (inactive)
same,fluorescence ratio (interference),[4],1 (inactive)
same,nuclear beta-catenin stimulation,[5]; at 10 µM,3% (inactive)
same,nuclear beta-catenin stimulation,"[5]; stimulation, at 2 µM",-0.9%
same,insulin secretion stimulation,[6],0.3% (inactive)
same,viability decrease,[7],-0.8% (inactive)
same,tube area decrease,[8],28.9% (inactive)
same,GLP1 secretion stimulation,[9],-6% (inactive)
same,inhibition of viability,[10],-0.1% (inactive)
same,viability decrease (inhibition),[11],10.9% (inactive)
same,viability decrease (inhibition),[12],1.8% (inactive)
same,inhibition,[13],2.15% (inactive)
same,red/green cell ratio (normalised),[14],0.95 (inactive)
same,normalised cell number,[14]; [21],0.91
same,normalised cell number,[14]; [22],0.86
same,activity remaining,[15],107% (inactive)
same,fold change,[20]; stronger effect = lower value,0.981 (inactive)
same,fold change,[20]; [25],1.12
same,cell count,[20]; [26],6420
same,cell count,[20]; [27],6540
same,remaining NAD,[17],10 nM (inactive)
same,luciferase signal,[18],100 AU (inactive)
same,z-score,[19],-0.62 (inactive)
